Experimental data: PubChem BioAssay (NCI)
The panel holds about 83,000 compounds, 20% with a hit somewhere; the sample as a whole holds those more often.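 A percent growth of 40 corresponds to 60% growth inhibition; 0 means no net growth; -100 means all cells died. Active threshold: below 10.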 The source made the active and inactive calls.

These compounds were tested on MDA-MB-468 breast (assay: NCI-60 one-dose screen, 48 h (100 = growth as untreated, 0 = no growth, -100 = all killed)). Settings: 10 µM unless noted.

| SMILES | growth |
| --- | --- |
| CCOC(=O)c1c(C)oc(C)c(C(=O)OCC)c1=O | 103% (inactive) |
| COc1ccc(-c2n/c(=C\c3c(O)[nH]c4ccc(OC)cc34)cc3c2=Nc2ccccc2-3)cc1 | -46.8% (active) |
| NCCCN | 107% (inactive) |
| CCN(CC)c1ccc(N=C2C=CC(=O)C=C2NC(C)=O)cc1 | 98.7% (inactive) |
| O=C1/C(=C2\SC(=S)N(C3CC3)C2=O)SC(=S)N1C1CC1 | 88.7% (inactive) |
| O=C1CCC(=O)N1Cc1ccccc1 | 88.2% (inactive) |
| COc1cccc(C(=O)NC(c2ccc(C)cc2)c2cc(Cl)c3cccnc3c2O)c1 (stereo unspecified) | -8.72% (active) |
| COc1ccc(/C=C2\Oc3cc(OCCN4CCCC4)ccc3C2=O)c(OC)c1 | 86.5% (inactive) |
| Oc1ccc(N=Cc2ccccc2O)cc1 | 93.3% (inactive) |
| COc1ccc(/C=C2\CN(C(=O)CCN3CCC(=NO)CC3)C/C(=C\c3ccc(OC)cc3)C2=O)cc1 | -27.5% (active) |
| CC(C)(C)OC(=O)N1CC(Cn2cc(C(F)(F)F)c3c(Cl)ncnc32)C1 | -46.8% (active) |
| COC(=O)c1c2c(c(C)[n+]([O-])c1C)C(=O)C(NCc1ccc(Br)cc1)=CC2=O | -16.6% (active) |
| CCCn1cnc2c(c1=N)C(c1ccc(Cl)cc1)c1sc3c(F)cccc3c1O2 (stereo unspecified) | 42.4% (inactive) |
| C/C=C/C(=O)OCCCCCCCCCCCC | 96.9% (inactive) |
| COc1ccc(-c2c(N)n[nH]c2-c2cc(OC)c(OC)c(OC)c2)cc1 | -0.0987% (active) |
| CCOC(=O)c1cnc2cc(Cl)c(F)cc2c1Nc1cccc(NS(C)(=O)=O)c1 | 87.6% (inactive) |
